Screens deposited in PubChem BioAssay by National Center for Advancing Translational Sciences (NCATS).
Most compounds without a hit are left out; they make up all but 3.2% or so of the library.
LmPK inh: LmPK (Leishmania mexicana) enzyme inhibition; hit rate 0.37% among 290,000; Q27686; AID 1721; purified LmPK, Kinase-Glo ATP luminescence, 1 h; Potency, µM (top dose mostly 57.5 µM), for inactives: top-dose activity change, negative = inhibition, hits mostly inhibitors
Target sequence (Q27686 whole entry, looked up): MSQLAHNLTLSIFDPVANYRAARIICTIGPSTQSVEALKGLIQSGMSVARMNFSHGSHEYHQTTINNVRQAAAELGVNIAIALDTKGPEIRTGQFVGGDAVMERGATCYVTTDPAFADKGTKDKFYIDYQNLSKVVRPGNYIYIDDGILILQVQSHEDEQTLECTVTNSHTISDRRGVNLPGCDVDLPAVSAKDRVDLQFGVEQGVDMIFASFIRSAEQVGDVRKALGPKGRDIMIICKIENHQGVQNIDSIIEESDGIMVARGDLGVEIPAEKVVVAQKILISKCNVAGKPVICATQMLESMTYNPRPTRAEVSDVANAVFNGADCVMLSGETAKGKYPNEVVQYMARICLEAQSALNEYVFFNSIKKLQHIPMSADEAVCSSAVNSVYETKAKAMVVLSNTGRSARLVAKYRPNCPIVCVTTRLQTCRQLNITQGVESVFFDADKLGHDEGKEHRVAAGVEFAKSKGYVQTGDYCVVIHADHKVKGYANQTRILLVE
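ATP generated from ADP (0.1 mM) and PEP (0.5 mM) by 0.1 nM LmPK over 1 h at room temperature (pH 7.2 imidazole buffer) was detected by coupled luciferase luminescence. Values were normalized to uninhibited and no-enzyme wells.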
AMA1 RON2 block: AMA1-RON2 (P. falciparum) interaction inhibition | Potency, µM (highest dose often 58.2 µM), without a hit: at the highest dose activity change, negative = inhibition, usual class: inhibitors | hit rate 0.2% among 360,000 | AID 720542 | AlphaScreen AMA1-biotinylated RON2 peptide binding;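 also: 0% = vehicle wells and -100% = peptide control; nearly all actives have a fitted effect of over 45% in size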
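AMA1 (3D7) with his tag at 25 nM final met compounds first, then biotinylated RON2 peptide at 25 nM; detection used donor plus acceptor beads, 10 µg/mL apiece, read by AlphaScreen after 30 min at room temperature.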
Sm TGR block: S. mansoni TGR enzyme inhibition | hit rate 3% among 360,000 | purified TGR, DTNB reduction, TNB absorbance 405 nm | Potency, µM (highest dose often 114 µM), for the others: at the highest dose activity change, negative = inhibition, usual class: inhibitors | Q962Y6; also: nearly all actives have a fitted effect of over 60% in size
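TGR 20 nM + NADPH 100 uM (dispensed conc.), cpd preinc 15 min RT; start with NADPH (500 uM addition) then DTNB (15 mM addition). Kinetic TNB absorbance, 405 nm filter. Four-parameter Hill fit across titration.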
TbPYK inhibitor: inhibitors of Trypanosoma brucei pyruvate kinase. Q57TT1. TbPYK enzyme, Kinase-Glo Plus ATP luminescence, 45 min. Potency, µM (highest dose often 76.8 µM), inactives show at the highest dose activity, negative = inhibition, actives largely listed as inhibitors. hit rate 0.12% among 410,000; also: nearly all actives have a fitted effect of over 50% in size
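TbPYK + substrate in 50 mM TEA pH 7.2, 100 mM KCl, 10 mM MgCl2, 0.05% BSA, 0.01% Tween-20; cpd pinned; ADP 130 uM final; 45 min RT; Kinase-Glo Plus 10 min; luminescence endpoint.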
RE007 growth inh: less growth of the S. pombe RE007 Vpr strain. S. pombe RE007 Vpr strain, BacTiter-Glo ATP luminescence, 24 h. Potency, µM (titrated, usually from 92.2 µM), for inactives: top-dose activity change, negative = less growth, most hits filed as inhibitors. hit rate 0.21% among 360,000. AID 651644; active = well fitted falling curve with a large enough effect; inconclusive = small, poorly fitted or top-dose-only effect; inactive = no such curve, though single readings can be large or run the other way; also: nearly all actives have a fitted effect of over 50% in size
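Fission yeast RE007 carrying one integrated HIV-1 vpr copy, seeded at OD 0.01 in PMG+AL medium with 23 nL pinned compound. Grown 24 h at 30 degrees; viability read by BacTiter-Glo luminescence after 5 min.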
The depositor's hits bear a star; ? = inconclusive; · = no result given; [ ] = dose if it differs, or a comment. Unless noted, calls follow the shape of the dose curve; as a rule, active = well fitted curve in the direction sought with a large enough effect; inconclusive = small, poorly fitted or top-dose-only effect, or another doubt; inactive = no such curve, though single readings can be large; an effect the other way counts as inactive or inconclusive. Unless noted, % is scaled to controls: 0 for no effect and ±100 for the full control effect; potency is read from the fitted curve at half-maximal effect.

SMILES | LmPK inh | AMA1 RON2 block | Sm TGR block | TbPYK inhibitor | RE007 growth inh
Cc1ccc2c(CN3CCN(C(=O)c4ccco4)CC3)cc(=O)oc2c1C | -0.2% | -13.4% | 44.7µM* | 5.0% | 6.1%
O=S(=O)(c1ccc2nc(Nc3ccc(Br)cc3F)ccc2c1)N1CCCCC1 | · | · | -6.5% | -0.9% | ·
CC(=O)c1c(C)oc2ccc(N(C(=O)Oc3ccccc3)S(=O)(=O)c3ccc(Br)cc3)cc12 | · | · | -0.8% | -0.8% | ·
CCOC(=O)c1ccc(N2C(=O)CC(N3CCN(C(=O)c4ccco4)CC3)C2=O)cc1 (stereo not drawn) | -0.5% | -3.4% | -29.7% | -4.9% | ?
O=C(O)c1cc([N+](=O)[O-])c(Sc2nc3ccccc3[nH]2)c([N+](=O)[O-])c1 | -7.0% | -0.9% | 1.78µM* | -16.3% | 5.8%
O=C(Nc1ccc2nn(-c3ccccc3)nc2c1)c1ccc(-c2cccc(Cl)c2)o1 | · | · | 8.91µM* | -25.1% | ·
COc1ccc(C2CC(=O)c3cc(-c4nc(-c5cccc([N+](=O)[O-])c5)cs4)c(=O)n(-c4ccccc4N)c3C2)cc1 (stereo not drawn) | · | · | -3.5% | 0.1% | ·
Cc1[nH]c2ccccc2c1C(=O)CN1CCC2(CC1)OCCO2 | 2.7% | 22.2% | 44.7µM* | -11.9% | 11.1%
O=C(NCCN1CCCC1)c1ccccc1Cl | -3.9% | 21.2% | 4.2% | 0.1% | 2.0%
O=S(=O)(/N=C(/Sc1ccccc1)c1ccccc1)c1ccccc1 | -21.6% | 1.0% | 1.78µM* | -2.3% | 9.0%
CCCN1C(=O)c2[nH]nc(-c3ccccc3O)c2C1c1cccc(OCc2ccccc2)c1 (stereo not drawn) | · | · | 23.1% | 0.2% | ·
Cc1occc1-c1nnc(SCc2cc(=O)n3cc(Br)ccc3n2)n1C | -0.6% | -5.7% | 44.7µM* | 2.1% | -15.6%
CSc1cccc(NC(=S)N2CCC(N(C)C3CCCCC3C)CC2)c1 (stereo not drawn) | 2.4% | -8.9% | 22.4µM* | -3.5% | -5.6%
CCOc1ccc(CN2CCNC(=O)C2CC(=O)O)cc1 (stereo not drawn) | 2.0% | -0.5% | -2.6% | 7.1% | 2.0%
CN(C)CCCNc1cc(-c2ccccc2)nc2cc(-c3cccc(F)c3)nn12 | 4.3% | 0.0% | 100µM* | -9.5% | 1.9%
O=C(O)CCNc1ccc(NCCC(=O)O)c2c1C(=O)c1ccccc1C2=O | ? | 15.8µM* | -24.5% | ? | ·
CCOc1ccc(NC(=O)CN(C)C(=O)C2CC(=O)N(CCc3ccc(OC)c(OC)c3)C2)cc1OCC (stereo not drawn) | · | -2.4%[11.6 µM] | · | 2.0% | -0.1%
O=C(O)C1CC=C(Cl)CC1C(=O)NCC1OCCc2ccccc21 (stereo not drawn) | -0.7% | 0.4% | 1.3% | -8.7% | 1.5%
O=C(NCc1ccccc1)C1Cc2ccccc2CN1C(=O)c1ccco1 (stereo not drawn) | 2.2% | -10.8% | 35.5µM* | 0.4% | -10.6%
O=C1C(=Cc2ccc(Cl)cc2)CCc2ccccc21 | · | -3.2% | · | ? | -19.4%
COC(=O)C1=C(O)/C(=C\c2ccc(OCC(=O)Nc3ccccc3OC)cc2)N=C1C | -0.3% | -15.5% | -10.2% | -12.4% | 11.1%
CCOC(=O)c1c(NC(=O)c2nc(S(C)(=O)=O)ncc2Cl)sc(C(C)=O)c1C | · | · | 2.24µM* | 0.0% | ·
CC(=C/c1ccco1)/C=N/NC(=O)c1ccncc1 | -8.6% | 9.7% | 44.7µM* | 3.0% | -5.8%
Cc1occc1C(=O)N/N=C/c1ccc(N(C)C)cc1 | 10µM* | -10.7% | -1.0% | ? | ?
O=C1C2CC=C(Cl)CC2C(=O)N1CC1OCCc2ccccc21 (stereo not drawn) | 2.6% | -7.6% | 79.4µM* | -0.8% | -17.2%
SMILES | LmPK inh | AMA1 RON2 block | Sm TGR block | TbPYK inhibitor | RE007 growth inh
Cc1cccc(NC(=O)c2ccc3c(Cl)c4c(nc3c2)CCCC4)n1 | -5.0% | 6.4% | -23.4% | -1.7% | 13.4%
O=C(O)c1ccccc1C(=O)N1CCN(c2ccccc2)CC1 | 6.1% | -1.7% | 35.5µM* | 3.4% | -6.6%
COc1ccc(NC(=O)/C=C/c2ccc(C)o2)cc1S(=O)(=O)N1CCOCC1 | 5.1% | -1.0% | 17.8µM* | -18.2% | -5.2%
CCSc1nnc(NC(=O)C2Cc3ccccc3CN2C(=O)c2ccco2)s1 (stereo not drawn) | 6.1% | 13.7% | 31.6µM* | -10.0% | 4.5%
CCC(=O)N1CCCc2cc(S(=O)(=O)Nc3ccc(C)c(C)c3)ccc21 | · | · | 3.0% | 0.5% | ·
O=C(O)c1ccccc1C(=O)N1CC=C(c2ccccc2)CC1 | 3.7% | -2.6% | 35.5µM* | -8.3% | -4.1%
COc1ccc(C(=O)ON=C2C=C(C)C(=O)C(C)=C2)cc1 | -1.0% | -11.6% | -0.8% | 0.9% | -8.0%
Cc1cc(C)cc(OCCOc2cccc(C=C3C(=O)NC(=O)NC3=O)c2)c1 | 12.1% | 13.4% | 31.6µM* | -10.4% | -7.2%
O=C1c2ccccc2C(=O)N1CC#CCN1CCN(C(c2ccccc2)c2ccccc2)CC1 | 6.5% | -11.6% | 50.1µM* | -8.5% | -3.2%
Cc1ccc(-c2ccc(CCC(=O)O)n2NC(=O)c2cccs2)cc1 | -0.2% | -3.8% | -23.5% | -8.6% | 0.5%
CCOc1ccc(C(=O)Nc2ccc(C(=O)OCc3cc(=O)n4nc(CC)sc4n3)cc2)cc1 | · | · | -1.2% | -3.9% | ·
CSc1cccc(NC(=S)N2CCC(c3ccccc3)C2)c1 (stereo not drawn) | 2.3% | 28.4% | 2.6% | 3.5% | -1.5%
COc1ccc2c(c1)c1c(c(=O)n(-c3ccccc3C)c(=O)n1CC(=O)Nc1c(C)cccc1C)n2C | · | · | 2.1% | -1.1% | ·
Cc1cccnc1Sc1c([N+](=O)[O-])ncn1C | -1.6% | -7.3% | 0.0% | 6.1% | -8.1%
O=C1CC(c2ccc(F)cc2)CC2=C1C(c1ccc([N+](=O)[O-])o1)Nc1ccccc1N2 (stereo not drawn) | 4.2% | -8.8% | 15.8µM* | -0.7% | 0.5%
CC1CCCCN1Cc1c(O)ccc2c(=O)c(-c3ccc(Cl)cc3)coc12 (stereo not drawn) | 1.9% | -4.6% | 7.1% | -0.7% | 1.3%
CN1C2CCC1/C(=C/c1cccn1C)C(=O)/C2=C\c1cccn1C | -7.4% | ? | 35.5µM* | -1.1% | -16.9%
COC(=O)C1CCN(C2CC(=O)N(c3cc(C)cc(C)c3)C2=O)CC1 (stereo not drawn) | 2.1% | 3.0% | ? | 3.0% | 35.5µM*
CN(C)c1ccc(CNC(=O)C2(C)Cc3c(-c4ccc(N(C)C)cc4)ccnc3O2)cc1 (stereo not drawn) | · | 11.2µM* | · | -1.4% | -0.1%
CCOc1ccc(-n2c(C)cc(C(=O)CCl)c2C)cc1 | 0.0% | -17.3% | 4.47µM* | -8.1% | ?
COC(=O)c1ccc(N2C(=O)CC(Sc3n[nH]c(C)n3)C2=O)cc1 (stereo not drawn) | 1.4% | 0.0% | 1.41µM* | ? | -93.1%
CN(C)C(=O)N1CCN(S(=O)(=O)c2ccc3ccccc3c2)CC1 | -8.7% | -6.5% | 7.8% | -0.2% | 22.1%
O=C1C=C(Nc2ccc(O)cc2)C(=O)c2ccccc21 | ? | ? | ? | 1.1% | ?
CCc1nn(CC(=O)Nc2c(C)cccc2C)c(=O)c2cc3sccc3n12 | · | · | 5.0% | -2.0% | ·
Cn1c(=O)c2c(nc(CN3CCN(C(=O)c4ccco4)CC3)n2Cc2cccc(Cl)c2)n(C)c1=O | 4.5% | -5.8% | 25.1µM* | 9.4% | -1.9%
Cc1cc(O)c2c(c1)OC1(C)CCC3C(C)(C)CCCC34COC2C14 (stereo not drawn) | · | · | · | 2.2% | ·
NC1=NC(=Nc2cccc(S(N)(=O)=O)c2)c2ccccc21 | -0.8% | -6.6% | 15.1% | 2.0% | -1.5%
